Where “and” joins values, the source holds several entries; their conditions need not be identical. Equal values may be shown once. Among all 16,000 compounds or so, about 5,700 (36%) were called active. Roughly 24% stayed inconclusive and do not appear here. Some of the results follow. Unmarked numbers belong to inactive results. Calls follow the shape of the dose curve; as a rule, active = well fitted curve in the direction sought with a large enough effect; inconclusive = small, poorly fitted or top-dose-only effect, or effect the other way; inactive = no such curve, though single readings can be large or run the other way.
% is scaled to controls: 0 for no effect and ±100 for the full control effect.

Cytochrome P450 1A2 (Homo sapiens), sequence (P05177 whole entry, looked up): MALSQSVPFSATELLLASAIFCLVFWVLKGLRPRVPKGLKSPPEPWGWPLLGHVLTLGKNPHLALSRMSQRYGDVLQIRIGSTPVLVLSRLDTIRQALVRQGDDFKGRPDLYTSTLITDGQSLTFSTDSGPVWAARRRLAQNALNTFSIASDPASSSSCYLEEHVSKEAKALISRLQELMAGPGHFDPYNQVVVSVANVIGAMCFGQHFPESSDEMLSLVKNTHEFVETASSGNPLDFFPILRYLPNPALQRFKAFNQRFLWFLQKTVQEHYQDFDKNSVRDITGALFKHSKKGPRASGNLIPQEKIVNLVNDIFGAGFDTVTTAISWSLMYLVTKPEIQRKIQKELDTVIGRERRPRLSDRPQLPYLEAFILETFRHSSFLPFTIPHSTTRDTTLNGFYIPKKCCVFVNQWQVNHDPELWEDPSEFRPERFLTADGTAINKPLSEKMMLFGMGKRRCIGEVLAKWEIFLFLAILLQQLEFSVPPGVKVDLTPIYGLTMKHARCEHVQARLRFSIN

This experiment concerns the target Cytochrome P450 1A2 (Homo sapiens) (UniProt P05177). Kind of experiment: Cytochrome panel assay with activity outcomes. To be noted: recombinant CYP, pro-luciferin dealkylation, luminescence, p450-cyp1a2; series mostly up to 57.1 µM; activity, negative = inhibition: at the top concentration.
Regarding `O=C(O)CSc1ncccc1[N+](=O)[O-]`, the activity, negative = inhibition is 2.52% [at 11.4 µM]. The same measure, in the same setting: then `CCOc1ccc(-n2c(SCC(=O)Nc3ccc(OC)cc3)nc3c(c2=O)SCC3)cc1`, with -13.7%.

With `NC(N)=NN=Cc1c(Cl)cccc1Cl`, the AC50 was 7.94 µM (active) and 3.98 µM (active). As for `Cc1ncc([N+](=O)[O-])n1CCO`, the activity, negative = inhibition was -3.67% [at 25.6 µM].

As for `COc1ccccc1OCC(=O)N/N=C1/SCC(=O)N1Cc1ccccc1`, the AC50 is 5.01 µM (active). Same read-out and setting: then `CC(C)CO[C@H](c1ccc2c(c1)OCO2)[C@H](C)Br`, with 0.631 µM (active). On the same count and under the same terms, under `O=[N+]([O-])c1cc(F)c(N2CCOCC2)cc1N1CCCCC1` stands 1.26 µM (active). The same measure, in the same setting: under `Cc1nc(-c2cccnc2)sc1C(=O)Nc1ccc(F)cc1F` stands 4.47 µM (active).

Take `C/C(=C\C1CCCCC1)C(NC(=O)c1ccc(C(F)(F)F)cc1)c1ccc(-c2ccccc2)cc1` (centres undefined): the “activity, negative = inhibition” value is 4.8%. Turning to `COc1ccc(-c2csc3c2[N+]2=CCC=C2C3=O)cc1`, the half-maximal activity concentration (AC50) is 0.501 µM (active). Consider `O=C(Cn1nc(C(F)F)cc1C(F)F)N/N=C/c1ccc2c(c1)OCO2`, for which the AC50 was 0.891 µM (active). On to `Cc1ccnc2nc(C(=O)OCC(=O)Nc3ccc4c(c3)OC(F)(F)O4)nn12`, for which the AC50 is 8.91 µM (active). `NC(N)=Nc1ccc(Cl)cc1`: the “activity, negative = inhibition” value is -11.8%. The same measure, in the same setting: under `CCOC(=O)C(Sc1ncnc2c1sc1nc(N3CCOCC3)c3c(c12)CCCC3)c1ccccc1` (centres undefined) stands -6.83%. Consider `CN1CCN(c2ncnc3ccc(-c4ccc(C(=O)N(C)C)cc4)cc23)CC1`, for which the “activity, negative = inhibition” value was -11.4%. `Cc1ccc(-n2nc(C)c3c2OC(N)=C(C#N)C3c2ccco2)cc1` (centres undefined): the AC50 was 8.91 µM (active). As for `Cc1ncc(CSC(=N)N)n1Cc1ccccc1`, the activity, negative = inhibition was -2.06% [at 11.4 µM].

As for `COc1ccc(C(=O)c2c[nH]c(C(=O)NCc3cccs3)c2)cc1`, the “activity, negative = inhibition” value is -8.62%. As to `CCOC(=O)c1oc2ccccc2c1NC(=O)c1cc(OC)cc(OC)c1`, the concentration at half-maximal activity (AC50) was 0.794 µM (active).

As for `CN(C)C(=O)c1ccc(-n2nc(C(F)(F)F)c3c2CCCC3)cc1`, the AC50 was 22.4 µM (active). On the same count and under the same terms, under `Cc1cccc(C2NC(=O)c3c(sc(C)c3C)N2)c1O` (centres undefined) stands 3.55 µM (active).

Take `Cc1sc2c(c1C)c(=O)n(-c1ccccc1)c1nnc(C)n21`: the “activity, negative = inhibition” value was -26.4%. In the case of `Nc1ncnc2c1ncn2[C@H]1O[C@@H](C(=O)O)[C@@H](O)[C@H]1O`, the activity, negative = inhibition was -10.9% [at 11.4 µM].

Regarding `Oc1cc2c(cc1O)CN(C(=S)NCCc1ccc(Cl)cc1)CCC2`, the concentration at half-maximal activity (AC50) is 20 µM (active). Still for that read-out and setting: then `FC(F)(F)c1nnc2c(Sc3ccc(Cl)cc3)nc3ccccc3n12`, with 0.1 µM (active). Consider `N#CCCn1c(=O)c(-c2ccc(Cl)cc2)nc2cnc(OCc3ccccc3)nc21`, for which the AC50 was 2 µM (active). As to `COc1ccccc1C(=O)N1CCN(c2ccccn2)CC1`, the “activity, negative = inhibition” value was -22.5%. Take `CC(=O)c1sc(N)c(C(=O)OC(C)C)c1C`: the AC50 was 3.55 µM (active). With `CCC(C)n1nnc2c(=O)oc3ccccc3c21` (centres undefined), the half-maximal activity concentration (AC50) was 0.708 µM (active). As to `COc1cccc(/C=N/n2nnc3c(cnn3-c3ccccc3)c2=O)c1`, the “activity, negative = inhibition” value is -27.9%.

As for `CC(=O)c1c(O)cc(=O)n(-c2ccccc2)c1-c1ccc(C)cc1`, the “activity, negative = inhibition” value is 3.8%. Still for that read-out and setting: then `Cc1ccc(C2C3=C(CCCC3=O)Nc3nc(SCC(=O)NCc4ccco4)[nH]c(=O)c32)cc1` (centres undefined), with -17.4%.

Take `Cc1ccc(NC(=O)N/C=C/c2ccc(Cl)cc2)cc1`: the “activity, negative = inhibition” value was -22.5%. Still for that read-out and setting: under `Cc1ccccc1C(=O)N1CCN(c2ccc([N+](=O)[O-])c(NCc3ccco3)c2)CC1` stands -15.1%.

Consider `CN(C)c1ncc2nc(-c3ccc(Cl)cc3)c(=O)n(Cc3cccs3)c2n1`, for which the concentration at half-maximal activity (AC50) is 1.58 µM (active). Consider `COc1cccc(C(=O)NCCN2CCOCC2)c1`, for which the “activity, negative = inhibition” value is -9.55%.

In the case of `C#CCCCO/N=C1/C[C@@H](O)[C@@H](O)[C@@H]2[C@@H]3C(=O)N(C4CCCCC4)C(=O)[C@H]3CC[C@H]12`, the activity, negative = inhibition was 7.63% [at 11.4 µM]. As for `COC(=O)c1sccc1-c1ccc(C(=O)Nc2cccc(Cl)c2)o1`, the AC50 was 1.41 µM (active). For `CCOC(=O)c1sc(NC(C)=O)nc1-c1ccccc1`, the half-maximal activity concentration (AC50) is 2.82 µM (active). For the compound `CC1(C)C2([N+](=O)[O-])CN3CC1([N+](=O)[O-])CN(C2)C3c1ccccc1` (centres undefined), the “activity, negative = inhibition” value is 15.2%. Turning to `Cc1ccc(C)c(/C(=N\N=C(N)N)C2CC2)c1`, the “activity, negative = inhibition” value was 1.09% [at 2.29 µM]. The same measure, in the same setting: then `CCOC(=O)c1sc(NC(=O)CSc2nc(C)cc(C)c2C#N)c(C#N)c1C`, with -28.8%; and `Cc1cc(C)n2nc(SCN3C(=O)c4ccccc4C3=O)nc2n1`, with 18.7% [at 11.4 µM].

`CNc1ncc(C(=O)c2ccccc2)s1`: the AC50 was 4.47 µM (active). Consider `Cc1cccc(N(NC(=O)C(C)(C)O)C(=O)c2ccccc2)c1`, for which the “activity, negative = inhibition” value was -6.27%.

Take `CCCC(=O)Nc1ccc2nc(SCC(=O)Nc3ccc(N4CCOCC4)c(Cl)c3)sc2c1`: the “activity, negative = inhibition” value is -10.2%. For the compound `CC1(C)Oc2cc(N)c([N+](=O)[O-])cc2O1`, the concentration at half-maximal activity (AC50) was 8.91 µM (active). On to `COc1ccc(-n2c(=O)c(-c3ccccc3)nc3cnc(N4CCNCC4)nc32)cc1`, for which the concentration at half-maximal activity (AC50) is 15.8 µM (active). For the compound `COc1ccc(-c2nc(-c3cccc(C)c3)nc(N3CCN(C)CC3)c2C#N)cc1`, the “activity, negative = inhibition” value was -22.7%.
